# ELG1 repair inh = inhibitors of ELG1-dependent DNA repair in HEK293T cells. HEK293T ELG1-luciferase reporter, luminescence, 16 h; DNA damage induced by 5-fluorouridine. Potency, µM (titrated, usually from 46.1 µM), for inactives: at the top dose activity change, negative = inhibition, most hits filed as inhibitors. 330,000 tested, 2.3% active. AID 504467; note: potency is the fitted concentration of half-maximal effect; nearly all actives have a fitted effect of over 55% in size
#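 DMSO vehicle served as the neutral condition. Each well held 2,000 cells given 5-fluorouridine plus compound; after 16 hr at 37 °C/5% CO2, ONE-Glo was added and luciferase measured 30 min later.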
# TDP1 cell CPT = growth inhibition of DT40 Tdp1-/-;hTDP1 cells with camptothecin (screen for TDP1 inhibitors); AID 686979; Potency, µM (highest dose often 46.2 µM), for the others: top-dose activity change, negative = growth inhibition, most hits filed as inhibitors; 420,000 tested, 12% active; chicken DT40 Tdp1-/-;hTDP1 cells + 20 nM CPT, ATP luminescence, 48 h; note: potency is the fitted concentration of half-maximal effect; nearly all actives have a fitted effect of over 55% in size
#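 Chicken DT40 Tdp1-/- cells stably complemented with human TDP1 were seeded at 400 cells/well in medium containing 20 nM camptothecin, exposed to pin-transferred compounds, and grown at 37 °C for at least 48 hr. Viability was read as ATP luminescence.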
# DT40 TDP1 no CPT = qHTS for Inhibitors of human tyrosyl-DNA phosphodiesterase 1 (TDP1): qHTS in cells in absence of CPT; AID 686978, 2013; 420,000 tested, 15% active; DT40 Tdp1-/- hTDP1 cells, no CPT, ATP luminescence, 48 h; Potency, µM (titrated, usually from 46.2 µM), for the others: top-dose activity change, negative = growth inhibition, usual class: inhibitors; note: potency is the fitted concentration of half-maximal effect; nearly all actives have a fitted effect of over 55% in size
#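 Cells were dispensed at 400 per well, compounds added by pin tool, plates incubated ≥48 hr at 37 °C, then CellTiter-Glo added for 30 min at room temperature before luminescence reading. Line: DT40 Tdp1-/- complemented with hTDP1; camptothecin omitted.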
# IL-1B inflam inh = inhibitors of inflammasome signaling (IL-1 beta secretion); THP-1 LPS/ATP IL-1B secretion, AlphaLISA, 16 h; stronger effect = lower value; activity change, % at 57.5 µM; 360,000 tested, 4.7% active; in the data active = activity change below about -50%; inconclusive = mostly about -30% to -49%
#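 THP-1 cells pretreated 1 hr with compounds (up to 57.5 uM final), then stimulated with LPS (250 ng/mL final) plus ATP (1.25 mM final); secreted IL-1B measured by AlphaLISA after 16 hr, decreased signal indicating inhibition.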
# Giardia kill = Giardia lamblia killing; Giardia lamblia trophozoite viability; activity change, % at 7.66 µM, hits read low; 340,000 tested, 0.15% active; AID 540267; in the data active = activity change below about -80%; inconclusive = between about -30% and that limit;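 note: parasites exposed to compound for two days anaerobically before the ATP read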
#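 Trophozoites 100 cells/well + cpd; 48 hrs, 37 deg C, anaerobic. ATPLite 1-Step added, 15-30 min RT, luminescence read (ATP-based viability).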
# TDP1 block = blocks human tyrosyl-DNA phosphodiesterase 1. Q9NUW8. recombinant TDP1, AlphaScreen DNA substrate cleavage. Potency, µM (highest dose often 130 µM), inactives show at the top dose activity change, negative = inhibition, usual class: inhibitors. 350,000 tested, 0.28% active; note: potency is the fitted concentration of half-maximal effect; nearly all actives have a fitted effect of over 40% in size
# Target sequence (Q9NUW8 whole entry, looked up): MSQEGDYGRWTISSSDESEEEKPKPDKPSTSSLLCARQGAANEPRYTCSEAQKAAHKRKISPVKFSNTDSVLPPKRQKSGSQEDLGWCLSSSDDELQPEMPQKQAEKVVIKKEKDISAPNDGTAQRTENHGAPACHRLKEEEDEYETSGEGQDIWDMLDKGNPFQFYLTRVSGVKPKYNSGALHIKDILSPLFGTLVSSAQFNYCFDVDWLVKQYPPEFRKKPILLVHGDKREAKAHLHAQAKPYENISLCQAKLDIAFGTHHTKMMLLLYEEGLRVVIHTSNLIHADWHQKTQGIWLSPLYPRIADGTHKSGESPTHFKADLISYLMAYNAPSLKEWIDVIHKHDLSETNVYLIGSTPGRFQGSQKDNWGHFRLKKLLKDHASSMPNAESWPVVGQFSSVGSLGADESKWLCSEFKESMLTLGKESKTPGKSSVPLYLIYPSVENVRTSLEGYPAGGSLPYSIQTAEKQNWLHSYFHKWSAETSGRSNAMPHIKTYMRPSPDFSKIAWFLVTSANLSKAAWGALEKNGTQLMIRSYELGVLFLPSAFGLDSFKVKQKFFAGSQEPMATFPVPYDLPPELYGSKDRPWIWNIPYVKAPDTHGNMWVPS
#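 Recombinant human Tdp1 (E. coli-expressed, 1 nM final) preincubated with compounds 15 min at room temperature, then 5'-biotin/3'-phosphotyrosine-FITC DNA substrate (15 nM final) added for 5 min. AlphaScreen beads (10 ug/ml final) added 10 min; cleavage lowers signal.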
# * marks the source's active call; other numbers are inactive results; i = inactive; ? = inconclusive; · = not tested or not shown; [ ] = another dose, or the depositor's remark. Sampled rows, rich in hits. Any-hit rate of the full collection: about 19%. Unless noted, calls come from the whole dose curve; as a rule, active = well fitted curve in the direction sought with a large enough effect; inconclusive = small, poorly fitted or top-dose-only effect, or another doubt; inactive = no such curve, though single readings can be large; an effect the other way counts as inactive or inconclusive. % is set by controls: 0 for no effect and ±100 for the full control effect.
SMILES,ELG1 repair inh,TDP1 cell CPT,DT40 TDP1 no CPT,IL-1B inflam inh,Giardia kill,TDP1 block
COc1ccc(CCN(C)c2ccc(S(=O)(=O)N3CCCC3)cc2[N+](=O)[O-])cc1OC,-27.9%,16.4µM*,11.6µM*,-14.8,29.2,2.7%
CC(=O)[C@@]1(O)CC[C@H]2C3CCC4=CC(=O)CC[C@]4(C)C3CC[C@@]21C (some centres not stated),·,·,·,·,·,7.6%[56.1 µM]
COc1cccc(NC(=O)CN2C(=O)c3cccc4cccc2c34)c1,·,-9.2%,-21.7%,·,·,3.2%
Cc1ccc(OCC(=O)Nc2ccc(N3CCN(C(=O)c4ccc(C)cc4)CC3)cc2)cc1,?,-26.8%,?,-7.4,-0.8,2.5%
COC(=O)[C@]12CCCCC=C1N(Cc1cccc3ccccc13)C(=O)[C@H](CC(=O)NCCCCc1ccccc1)C2,·,?,16.4µM*,-63.8*,·,·
COc1nn(C(C)C(=O)N2N=C(C(F)F)CC2(O)C(F)F)cc1[N+](=O)[O-] (configuration not stated),?,-3.5%,0.9%,2.4,-81.6*,2.2%
COc1ccc(Cl)cc1NC(=O)NCC1CCN(C(=O)OC(C)(C)C)CC1,-17.4%,-7.2%,-15.0%,-55.0*,2.5,2.6%
Cc1ccc(Cl)cc1NC(=O)C(C)n1nnc2sc3c(c2c1=O)CCCC3 (configuration not stated),·,25.9µM*,16.4µM*,·,·,0.0%
CN(C)C(=O)C#Cc1ccccc1,17.0%,1.7%,-18.4%,-9.8,9.7,-2.4%
O=C(NC(c1ccccc1)c1cnccn1)C1CCN(CCCOc2ccccc2)CC1 (configuration not stated),·,-1.4%,-26.4%,-10.1,·,·
Cc1ccc(OCC(=O)NC2CC(C)(C)NC(C)(C)C2)c(C)c1,-0.2%,-3.8%,0.0%,-5.4,-4.5,-8.3%
Nc1ncnc2c1ncn2[C@@H]1O[C@H](CNCc2ccc(OCc3ccccc3)cc2)[C@@H](O)[C@H]1O,?,18.4µM*,10.3µM*,-0.3,-4.0,-1.4%
COc1ccc(-n2c(=O)c(CCc3ccccc3)nc3cnc(N4CCNCC4)nc32)cc1,·,?,-12.4%,·,·,·
NC(Cc1ccc(C(F)(F)F)cc1)c1csc(NC(=O)NCCc2ccccc2)n1 (configuration not stated),·,11.6µM*,13µM*,-101.0*,·,·
N#CC(C(=O)NCc1ccccc1)c1nc2ccccc2nc1N1CCCC1 (configuration not stated),7.6%,?,?,9.3,13.6,2.0%
COc1ccc(/C=C/C(=O)Nc2ccc(-n3nncc3-c3ccccc3)cc2)cc1OC,14.6µM*,20.6µM*,8.2µM*,3.5,-7.2,5.7%
C=CCn1c(O)c(N=NC(=S)Nc2ccc(OC)cc2)c2ccccc21,?,3.66µM*,4.61µM*,9.1,2.8,10.5%
COc1cc(C(=O)ON=C2C(C)=CC(=O)C=C2C)cc(OC)c1OC,?,-12.9%,1.2%,-4.0,23.0,6.8%
CC1CC(C)CN(C(=O)C(C)N(C)CC(=O)Nc2ccc(F)cc2)C1 (configuration not stated),-3.7%,-28.5%,?,12.3,-7.0,-0.3%
Cc1ccc(-n2cc(CN3CCC(CO)(Cc4cccc(C(F)(F)F)c4)CC3)cn2)cc1,7.2%,9.2µM*,20.6µM*,-112.1*,-2.3,·
c1coc(-c2ccnc(-c3ccncc3)n2)c1,?,-3.5%,2.2%,-25.5,-0.3,5.5%
O=C(O)C1Nc2ccccc2C2C=CCC12 (configuration not stated),·,?,-9.8%,·,20.3,·
COC(=O)[C@@]1(Sc2ccc(C)cc2)CC(=O)N(c2ccccc2)[C@@H]1c1ccccc1,·,18.4µM*,18.4µM*,-4.8,·,·
CCOC(=O)CNC(=O)Nc1cc(C(=O)NCc2ccccc2OC)ccc1N1CCCC1,·,-9.8%,-24.7%,·,·,3.8%
C=CCOC(=O)N1CCC2CC1c1c(-c3ccc(C(F)(F)F)cc3)cccc12 (configuration not stated),·,23.1µM*,?,40.4,·,·
SMILES,ELG1 repair inh,TDP1 cell CPT,DT40 TDP1 no CPT,IL-1B inflam inh,Giardia kill,TDP1 block
COc1ccc(C(=O)N2CCC(c3ccncc3)CC2)cc1OC,·,-26.1%,-7.7%,·,·,1.5%
CCOc1ccc(NC(=O)CCn2c(-c3ccc(F)cc3)cc(C(C)=O)c2C)cc1,·,20.6µM*,23.1µM*,·,·,2.8%
CCOC(=O)c1cc(-c2ccc(OC)c(S(=O)(=O)NC3CCCCC3)c2)on1,·,-2.0%,-18.2%,·,·,10.5%
CC(=O)NC(Cc1ccc(Cl)cc1)C(=O)NCC(N)C(=O)c1ccccc1 (configuration not stated),·,15.8µM*,?,·,·,·
COC(=O)[C@@]12C[C@@H](CC(=O)N3CCSCC3)C(=O)N(Cc3ccc4c(c3)OCO4)C1=CCC(C)(C)C2,·,?,14.6µM*,-22.5,·,·
Cc1cc(OCC(=O)NC2CC(C)(C)NC(C)(C)C2)c(C)cc1Br,1.5%,?,13µM*,i,-5.1,-2.4%
CC1CN(C(C)C)C(C)CC1OC(=O)c1ccccc1 (configuration not stated),8.9%,-2.1%,3.4%,8.7,-17.4,·
CCc1ccc2c(c1)c(=O)c(S(=O)(=O)c1ccc(F)cc1)cn2CC(=O)Nc1ccc(C)cc1C,·,?,6.51µM*,·,·,1.3%
COc1ccc(S(=O)(=O)Cc2ccc(C(=O)N3CCN(Cc4ccccc4)CC3)o2)cc1,-16.8%,4.8%,0.6%,1.0,5.5,4.1%
O=C(CSc1cccc[n+]1[O-])Nc1cc(S(=O)(=O)N2CCOCC2)ccc1N1CCOCC1,9.9%,-1.0%,-12.2%,6.1,-1.3,8.2%
O=C(NCc1ccccc1Cl)C1CCCN(S(=O)(=O)c2cccc3nonc23)C1 (configuration not stated),0.8%,8.5%,-27.1%,16.1,-13.2,1.1%
O=C(Nc1ccc(F)cc1)[C@H](Cc1ccccc1)N1Cc2ccccc2C1=O,·,-26.2%,?,·,·,4.6%
CCC(C(=O)NC1CCCC1)n1c(-c2ccnc3ccccc23)nc2ccccc21 (configuration not stated),·,?,?,-58.7*,·,·
CC(=O)c1cc(-c2ccccc2)n(CC(=O)Nc2cccc(C)c2C)c1C,4.2%,6.5%,-1.8%,10.2,-0.7,-0.6%
COc1ccccc1CNC(=O)c1sc2nc3n(c(=O)c2c1C)CCC3,·,-18.7%,-26.4%,·,·,-2.6%
Cc1c(C(=O)N(C)C)sc2c1c(=O)n(-c1ccccc1C(F)(F)F)c(=O)n2Cc1ccccc1C#N,·,-11.8%,-2.2%,·,·,5.4%
Cc1cc(C(c2ccc(O)cc2)c2cc(C)c(O)cc2C)c(C)cc1O,7.2%,?,-5.1%,-81.8*,1.8,·
COc1ccc(C(=O)N2CCCC(CNC(=O)c3ccccc3Cl)C2)o1 (configuration not stated),27.6%,-25.5%,-16.8%,0.8,-14.1,1.0%

# From PubChem BioAssay
